# From ChEMBL document CHEMBL1157539, “Thousands of chemical starting points for antimalarial lead identification” (Nature, 2010)
# System: Plasmodium falciparum
# Test: GSK_TCMDC: Inhibition of Plasmodium falciparum 3D7 in whole red blood cells, using parasite LDH activity as an index of growth. Test compounds present at 2uM
# Type: functional
row,SMILES,Inhibition
1,NCC1CCCN1Cc1cccc(-c2cccc(-c3nc4cc(F)ccc4[nH]3)c2)c1.O=C(O)C(F)(F)F (centres undefined),100%
2,Br.CCOC(=O)c1cc(Cl)ccc1OCCCON1C(=N)N=C(N)NC1(C)C,94%
3,CC(C)N1CCC(N(Cc2ccc(-c3ccc(C(F)(F)F)cc3)cc2)C(=O)Cn2c(CCc3cccc(F)c3F)nc(=O)c3cccnc32)CC1.O=C(O)C(O)C(O)C(=O)O,100%
4,CN(C)CCN(C)Cc1ccc(-c2ccc3c(Nc4ccc(Cl)cc4F)ccnc3c2)o1,100%

# System: Plasmodium falciparum
# Test: GSK_TCMDC: Inhibition of Plasmodium falciparum Dd2 in whole red blood cells, using parasite LDH activity as an index of growth. Test compounds present at 2uM
# Type: functional
row,SMILES,Inhibition
1,O=C(O)C(F)(F)F.c1cc(CNCCN2CCNCC2)cc(-c2ccc(-c3nc4ccccc4[nH]3)cc2)c1,11%
2,O=C(Nc1cccc(-c2ccc(-c3nc4ccccc4[nH]3)cc2)c1)c1cccnc1,1%
3,COc1ccc2nc3cc(Cl)ccc3c(NCCCO)c2c1,100%
4,CCn1c(C)cc(C=C2SC(=Nc3ccccc3)NC2=O)c1C,87%
5,CC(C)NC(C)(C)CN(Cc1ccc(-c2ccc(C(F)(F)F)cc2)cc1)C(=O)Cn1c(CCc2cccc(F)c2F)nc(=O)c2ccccc21,68%
6,O=C(NCCCCN1CCC(c2ccc3ccccc3c2O)CC1)c1ccc(NC(=O)c2ccc(Cl)cc2)cc1,89%
7,COc1ccc(-c2cnc3[nH]cc(-c4ccc(C(=O)O)cc4)c3c2)cn1.O=C(O)C(F)(F)F,99%
8,Oc1cccc2ccc(Nc3ccccn3)nc12,93%
9,Cc1ccccc1N1CCN(c2ccc(C(=O)NC(C)C)cn2)CC1.O=C(O)C(F)(F)F,91%
10,COc1ccc2nccc([C@@H](O)CN3CCC(CO)(NCc4cc5ccccc5o4)CC3)c2c1.O=C(O)C(=O)O,7%
11,COc1ccc(NC(=O)CCNc2cc(C)nc(NCCc3ccc(F)cc3)n2)cc1.O=C(O)C(F)(F)F,3%
12,Cc1cc(O)c(-c2ccc(Sc3ccc(Cl)cc3)cc2)c(C)n1,84%
13,CN1CCN(Cc2cccc(-c3cc4nccc(Nc5ccc(Oc6ccccc6)cc5)c4cc3Cl)c2)CC1,96%
14,Cc1ccc(S(=O)(=O)NC2CCN(c3ccnc4cc(Cl)ccc34)C2)cc1.O=C(O)C(F)(F)F (centres undefined),90%
15,S=C(NCCc1ccccc1)Nc1ccc2ncsc2c1,3%
16,Cc1ccc(Nc2nc(-c3ccccn3)cs2)nc1,97%
17,O=C(/C=C/c1ccc(Cl)c(Cl)c1)NCCCCCCN1CCCN(C(=O)Nc2cccc(Cl)c2)CC1,2%
18,Cc1cccc(-n2nc(C)c3c2NC(=O)CC3C(=O)c2ccc(Cl)s2)c1 (centres undefined),85%
19,CCOc1ccc(-c2nonc2NC(=O)c2ccc(OC)cc2)cc1OCC,77%
20,C=C[C@]1(C)C[C@@H](OC(=O)NC(=O)C2CCN(C(=O)CSc3ccccc3)CC2)[C@]2(C)[C@H](C)CC[C@]3(CCC(=O)[C@H]32)[C@@H](C)[C@@H]1O,74%

row,SMILES,Inhibition
1,Cc1cccc2nc(-c3ccc(-c4cccc(CNCCN(C)C)c4)cc3)[nH]c12.O=C(O)C(F)(F)F,98%
2,O=S(=O)(Nc1cccc(CCN2CCCCC2CCN2CCCC2)c1)c1ccc2ccccc2c1 (centres undefined),40%
3,CC(Cc1ccc(OCCN2CCN(c3cccc(Cl)c3)CC2)cc1)NCC(O)c1cccc(C(F)(F)F)c1.Cl (centres undefined),98%
4,NC(=O)c1ccc(-n2cnc3cc(F)ccc32)cc1OCc1ccccc1C(F)(F)F.NC(=O)c1ccc(-n2cnc3ccc(F)cc32)cc1OCc1ccccc1C(F)(F)F,93%
5,Cc1cccc(-c2nn(-c3ccccc3)cc2C(=O)Nc2nnc(C)o2)c1,63%
6,COc1ccc(CCNC(C)Cc2ccc(C(=O)Nc3ccc(CC(C)NCCc4cccc(Cl)c4)cc3)cc2)cc1 (centres undefined),89%
7,COc1cc(NC(=O)Nc2ccnc3ccccc23)cc(OC)c1.Cl,34%
8,CC(C)c1ccc(CN2CCC(NC(=O)c3ccc(-c4cccc(Cl)c4)s3)CC2)cc1.O=C(O)C(F)(F)F,6%
9,COc1cc(C(=O)NCc2nn(CCN3CCC(N4CCCC4)CC3)cc2-c2ccc(Cl)c(Cl)c2)cc(OC)c1OC,0%
10,Cc1cc(N[C@@H](Cc2ccccc2)C(=O)NCc2cccc(F)c2)nc(NCCOc2ccccc2)n1.O=C(O)C(F)(F)F,7%
11,Cc1c(-c2ccccc2)ccc2[nH]cc(CC#N)c12,85%
12,CCCN(CCC)C(=O)c1cc(C(=O)N[C@@H](Cc2ccccc2)[C@H](O)CNC(C)(C)c2cccc(OC)c2)cc(N2CCCCS2(=O)=O)c1,74%
13,COc1cc2ncnc(Nc3ccc4nc(-c5ccccc5)[nH]c4c3)c2cc1OC.Cl,32%
14,O=C(Nc1ccc(Cl)cc1)c1cc(Cl)cc2nc(C(F)(F)F)[nH]c12,100%
15,CN(C)CCNCc1ccc(-c2ccc3c(Nc4ccc(Oc5ccccc5)cc4)ccnc3c2)o1,99%
16,Cc1cccc(CC2CC(=O)N(c3ccc([N+](=O)[O-])cc3)C2=O)c1 (centres undefined),1%
17,NCC1CCCN1Cc1cccc(-c2cccc(-c3nc4cc(F)ccc4[nH]3)c2)c1.O=C(O)C(F)(F)F (centres undefined),65%
18,Br.CCOC(=O)c1cc(Cl)ccc1OCCCON1C(=N)N=C(N)NC1(C)C,95%
19,CC(C)N1CCC(N(Cc2ccc(-c3ccc(C(F)(F)F)cc3)cc2)C(=O)Cn2c(CCc3cccc(F)c3F)nc(=O)c3cccnc32)CC1.O=C(O)C(O)C(O)C(=O)O,80%
20,CN(C)CCN(C)Cc1ccc(-c2ccc3c(Nc4ccc(Cl)cc4F)ccnc3c2)o1,76%
